Results reported in PubChem BioAssay (NCATS).
Records with an inconclusive call do not appear. Activity calls are given as the source filed them. Unless noted, the call rests on the fitted dose curve; in most records, active means well fitted curve in the direction sought with a large enough effect; inconclusive means small, poorly fitted or top-dose-only effect, or another doubt; inactive means no such curve, though single readings can be large; an effect the other way counts as inactive or inconclusive.

Assays:
[1] = qHTS for differential inhibitors of proliferation of Plasmodium falciparum line GB4 (AID 1816); settings: Potency: Plasmodium falciparum GB4 proliferation inhibition;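 further: parasite growth measured after 72 h incubation; 0% = vehicle DMSO and -100% = reference inhibitor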
[2] = qHTS for differential inhibitors of proliferation of Plasmodium falciparum line D10 (AID 1877);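 further: parasites grown with compound for 72 h before DNA staining; plate controls were vehicle wells for no effect and reference inhibitor wells for full effect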
[3] = qHTS for differential inhibitors of proliferation of Plasmodium falciparum line Dd2 (AID 1882); settings: Potency: Plasmodium falciparum Dd2 proliferation inhibition;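 further: series mostly up to about 29 µM; compound exposure of 72 h on infected erythrocytes; plate controls were DMSO vehicle for no effect and 0.29 µM artemisinin for full effect; nearly all actives have a fitted effect of over 65% in size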
How it was run: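 SYBR Green I DNA fluorescence read-out, ex 485/em 535 nm. Signals were normalized to 0.29 uM artemisinin and DMSO wells, then corrected using vehicle-only plates flanking each stack. Parasite growth ran 72 h in erythrocytes before lysis.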

[4] = qHTS for differential inhibitors of proliferation of Plasmodium falciparum line W2 (AID 1883); settings: Potency: Plasmodium falciparum W2 proliferation inhibition;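 further: parasites grown with compound for 72 h before lysis and staining; 0% = vehicle wells and -100% = control inhibitor wells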
[5] = qHTS for differential inhibitors of proliferation of Plasmodium falciparum line HB3 (AID 1886); settings: Potency: Plasmodium falciparum HB3 proliferation inhibition;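 further: parasites grown with compound for 72 h before SYBR Green readout; plate controls were vehicle for no effect and reference inhibitor for full effect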
[6] = qHTS Assay for Modulators of Human Peripheral Myelin Protein 22 (PMP22) Expression/Activity (AID 1967; active means well fitted curve in the direction sought with a large enough effect in the signal ratio; the % refers to the signal ratio;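 further: 0% = untreated cells and 100% end not stated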)
How it was run: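 Quantitative HTS in a mouse Schwann cell line expressing dual click beetle luciferases: Pmp22 promoter (green) and control EF-alpha promoter (red). After 24h treatment, corrected green/red signal ratio gave %Activity relative to untreated cells.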

[7] = target: Ferritin light chain (Equus caballus) (UniProt P02791); assay: qHTS Validation Assay for Identification of Novel General Anesthetics (AID 2323); further: series mostly up to about 77 µM; on the % scale 0 is the no-effect control and ±100 the full control effect
Chain of Ferritin light chain (Equus caballus) (P02791 2-175 limits assumed): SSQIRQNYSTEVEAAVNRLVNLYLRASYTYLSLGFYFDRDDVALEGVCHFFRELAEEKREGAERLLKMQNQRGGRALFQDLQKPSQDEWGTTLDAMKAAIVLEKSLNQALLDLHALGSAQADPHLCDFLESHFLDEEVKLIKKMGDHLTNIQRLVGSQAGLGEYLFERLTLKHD
How it was run: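 Apoferritin from horse spleen (10 uM) was mixed with 1-aminoanthracene at 50% saturation in PBS, then compounds were added. After 10 min at room temperature, fluorescence was read (ex 380 nm, em 535 nm) and normalized to free-probe and complex controls.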

[8] = target: ATP-dependent DNA helicase Q1 (Homo sapiens) (UniProt P46063); assay: qHTS Validation Assay for Inhibitors of RecQ-Like Dna Helicase 1 (RECQ1) (AID 2353);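 further: plate controls were DMSO vehicle for no effect and enzyme-free control for full effect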
Chain of ATP-dependent DNA helicase Q1 (Homo sapiens) (P46063 whole entry, looked up): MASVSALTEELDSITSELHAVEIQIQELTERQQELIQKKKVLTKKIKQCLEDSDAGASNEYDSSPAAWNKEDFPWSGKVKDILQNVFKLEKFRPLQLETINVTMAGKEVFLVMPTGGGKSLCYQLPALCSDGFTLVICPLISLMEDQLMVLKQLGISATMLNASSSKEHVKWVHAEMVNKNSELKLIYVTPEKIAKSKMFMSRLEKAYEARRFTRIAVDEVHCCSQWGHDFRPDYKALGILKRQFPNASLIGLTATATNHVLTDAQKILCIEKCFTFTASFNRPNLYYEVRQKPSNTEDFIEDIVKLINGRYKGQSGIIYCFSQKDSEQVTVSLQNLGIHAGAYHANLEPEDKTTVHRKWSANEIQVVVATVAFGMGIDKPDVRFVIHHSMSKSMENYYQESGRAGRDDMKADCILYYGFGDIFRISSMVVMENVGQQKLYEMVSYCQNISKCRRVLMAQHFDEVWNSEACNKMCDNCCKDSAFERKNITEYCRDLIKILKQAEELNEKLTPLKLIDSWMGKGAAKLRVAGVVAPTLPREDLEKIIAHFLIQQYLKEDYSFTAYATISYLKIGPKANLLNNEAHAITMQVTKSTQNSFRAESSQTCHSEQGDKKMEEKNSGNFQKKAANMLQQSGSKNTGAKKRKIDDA
How it was run: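 50 nM RECQ1T1 preincubated 15 min with compound in Tris pH 8.0 buffer with MgCl2, DTT, Tween-20 and 2.5 ug/ml poly(dI-dC); started with 200 nM TAMRA/BHQ-2 forked duplex and 2 mM ATP. Unwinding read as fluorescence (525/598 nm), two reads 2 h apart.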

[9] = Validation screen for inhibitors of Lassa infection (AID 463096; calls by dose curve; further: on the % scale 0 is the no-effect control and ±100 the full control effect)
[10] = Validation screen for small molecules that induce DNA re-replication in MCF 10A normal breast cells (AID 463097); further: 0% is about no effect; nearly all actives have a fitted effect of over 60% in size
How it was run: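 DNA re-replication was detected as a rise in nuclei with elevated Hoechst fluorescence after a 48 hr compound exposure of MCF 10A cells at 37 C.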

[11] = Quantitative high throughput screen for delayed death inhibitors of the malarial parasite plastid, 96 hour incubation (AID 488745);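 further: luciferase-expressing P. falciparum in erythrocytes at 2% hematocrit and 0.1% parasitemia; series mostly up to about 29 µM; on the % scale 0 is the no-effect control and ±100 the full control effect; nearly all actives have a fitted effect of over 70% in size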
How it was run: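 Growth of reporter-bearing P. falciparum in red cells is measured after 96 h with compound, covering two erythrocytic cycles. Luminescence from the integrated luciferase serves as the growth signal.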

[12] = Quantitative high throughput screen for delayed death inhibitors of the malarial parasite plastid, 48 hour incubation (AID 488752); further: on the % scale 0 is the no-effect control and ±100 the full control effect; nearly all actives have a fitted effect of over 65% in size
How it was run: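 One parasite generation (48 h, 37 C, 5% CO2) of luciferase-reporter P. falciparum in erythrocytes is run with test compound; decreased luminescence indicates inhibited growth.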

[13] = target: M-phase phosphoprotein 8 (Homo sapiens) (UniProt Q99549); assay: qHTS Validation Assay for Inhibitors for MPP8 Chromodomain Interactions with Methylated Histone Tails (AID 488949);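 further: AlphaScreen signal from MPP8 chromodomain bound to biotinylated H3K9me3 peptide; top concentration of the series differs between compounds; on the % scale 0 is the no-effect control and ±100 the full control effect; nearly all actives have a fitted effect of over 55% in size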
Chain of M-phase phosphoprotein 8 (Homo sapiens) (Q99549 whole entry, looked up): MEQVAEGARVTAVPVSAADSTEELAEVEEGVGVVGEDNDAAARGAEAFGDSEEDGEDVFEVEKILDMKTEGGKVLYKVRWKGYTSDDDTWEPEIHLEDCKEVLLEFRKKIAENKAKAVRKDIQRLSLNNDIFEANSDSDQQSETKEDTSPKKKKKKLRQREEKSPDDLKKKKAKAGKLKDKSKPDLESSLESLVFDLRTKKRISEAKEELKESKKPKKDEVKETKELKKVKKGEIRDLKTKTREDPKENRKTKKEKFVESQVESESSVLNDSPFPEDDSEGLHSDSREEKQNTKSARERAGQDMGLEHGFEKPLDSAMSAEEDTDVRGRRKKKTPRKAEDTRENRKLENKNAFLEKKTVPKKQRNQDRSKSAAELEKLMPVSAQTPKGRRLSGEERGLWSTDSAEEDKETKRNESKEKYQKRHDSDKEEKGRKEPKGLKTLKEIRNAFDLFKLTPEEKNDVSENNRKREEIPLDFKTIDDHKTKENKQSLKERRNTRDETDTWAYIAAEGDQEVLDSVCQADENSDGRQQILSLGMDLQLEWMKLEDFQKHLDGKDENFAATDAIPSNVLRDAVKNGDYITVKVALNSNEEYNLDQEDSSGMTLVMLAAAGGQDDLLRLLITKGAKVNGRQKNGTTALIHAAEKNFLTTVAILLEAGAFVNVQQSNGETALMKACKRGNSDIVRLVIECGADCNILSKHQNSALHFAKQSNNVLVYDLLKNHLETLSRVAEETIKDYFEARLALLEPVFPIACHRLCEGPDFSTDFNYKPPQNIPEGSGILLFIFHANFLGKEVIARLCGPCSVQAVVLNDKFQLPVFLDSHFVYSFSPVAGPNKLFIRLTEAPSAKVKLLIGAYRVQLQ
How it was run: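 Disruption of the preformed MPP8–trimethyl-H3K9 peptide complex (both 50 nM, 30 min, RT) is measured after 30 min compound exposure, using AlphaScreen proximity beads; aurintricarboxylic acid titration serves as plate control.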

[14] = target: Transient receptor potential cation channel subfamily V member 1 (Homo sapiens) (UniProt Q8NER1); assay: HTS Assay for Compounds that Act as Enhancers of the Vanilloid Receptor 1 (AID 488979); further: 0% is about no effect
Chain of Transient receptor potential cation channel subfamily V member 1 (Homo sapiens) (Q8NER1 whole entry, looked up): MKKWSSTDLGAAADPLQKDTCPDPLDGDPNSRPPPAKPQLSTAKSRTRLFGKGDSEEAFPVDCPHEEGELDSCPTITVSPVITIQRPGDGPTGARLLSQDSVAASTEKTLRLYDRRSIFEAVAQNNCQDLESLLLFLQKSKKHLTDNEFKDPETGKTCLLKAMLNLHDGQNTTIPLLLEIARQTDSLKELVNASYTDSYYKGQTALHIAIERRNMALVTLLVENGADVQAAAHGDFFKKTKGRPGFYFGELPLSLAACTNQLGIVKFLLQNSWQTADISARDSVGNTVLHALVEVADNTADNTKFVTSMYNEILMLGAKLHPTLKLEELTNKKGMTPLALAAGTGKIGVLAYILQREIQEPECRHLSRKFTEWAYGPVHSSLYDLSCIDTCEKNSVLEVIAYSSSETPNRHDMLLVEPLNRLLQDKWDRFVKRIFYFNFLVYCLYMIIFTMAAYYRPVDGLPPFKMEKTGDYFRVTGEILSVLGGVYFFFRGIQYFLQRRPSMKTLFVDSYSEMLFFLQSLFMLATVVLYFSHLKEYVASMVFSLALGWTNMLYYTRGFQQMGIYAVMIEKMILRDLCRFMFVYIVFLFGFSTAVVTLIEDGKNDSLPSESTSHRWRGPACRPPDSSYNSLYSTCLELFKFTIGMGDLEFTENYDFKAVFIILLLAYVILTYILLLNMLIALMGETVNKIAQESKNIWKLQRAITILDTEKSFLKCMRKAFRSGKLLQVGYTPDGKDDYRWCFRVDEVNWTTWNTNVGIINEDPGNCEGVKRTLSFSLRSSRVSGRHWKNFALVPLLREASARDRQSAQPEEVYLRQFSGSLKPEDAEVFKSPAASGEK
How it was run: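 Calcium influx kinetics via Fluo-8 (480/520 nm) in TRPV1-expressing cells, 2000/well cultured overnight at 35.5C. Compound-alone read 3 min (agonist phase), followed by EC20 capsaicin challenge for 2 min (enhancer phase).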

[15] = target: Thyrotropin receptor (Homo sapiens) (UniProt P16473); assay: qHTS Assay for Antagonists of the Thyroid Stimulating Hormone Receptor (AID 488980); further: series mostly up to about 58 µM; 0% is about no effect
Chain of Thyrotropin receptor (Homo sapiens) (P16473 whole entry, looked up): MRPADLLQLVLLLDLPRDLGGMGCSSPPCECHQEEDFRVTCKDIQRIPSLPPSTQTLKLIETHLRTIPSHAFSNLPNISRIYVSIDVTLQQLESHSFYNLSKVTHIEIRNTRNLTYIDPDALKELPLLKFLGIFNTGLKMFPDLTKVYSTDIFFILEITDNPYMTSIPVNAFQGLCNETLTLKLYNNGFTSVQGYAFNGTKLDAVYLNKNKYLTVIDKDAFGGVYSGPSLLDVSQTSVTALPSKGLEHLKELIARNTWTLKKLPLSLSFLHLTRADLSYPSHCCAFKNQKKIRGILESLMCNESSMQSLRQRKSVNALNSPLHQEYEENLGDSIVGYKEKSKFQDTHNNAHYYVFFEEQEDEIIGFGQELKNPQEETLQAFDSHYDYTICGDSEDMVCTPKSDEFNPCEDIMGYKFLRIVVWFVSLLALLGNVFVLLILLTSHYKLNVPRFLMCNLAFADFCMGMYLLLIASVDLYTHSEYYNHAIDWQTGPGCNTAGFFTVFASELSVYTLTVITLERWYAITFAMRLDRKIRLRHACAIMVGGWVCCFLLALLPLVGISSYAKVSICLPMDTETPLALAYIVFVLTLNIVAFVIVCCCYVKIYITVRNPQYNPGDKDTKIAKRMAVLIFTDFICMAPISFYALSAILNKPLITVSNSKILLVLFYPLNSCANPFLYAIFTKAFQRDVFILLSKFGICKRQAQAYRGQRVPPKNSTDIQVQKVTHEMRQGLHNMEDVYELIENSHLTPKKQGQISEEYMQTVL
How it was run: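 Cells expressing human TSHR (HEK293) are dispensed in HBSS/HEPES containing 70 uM RO 20-1724, compound is added, then TSH at EC80 (4 nM final). Antibody in lysis buffer follows, 30 minutes at room temperature before HTRF detection.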

[16] = target: Thyrotropin-releasing hormone receptor (Homo sapiens) (UniProt P34981); assay: qHTS for Small Molecule Agonists and Allosteric Enhancers of Human TRH Receptor: Validation Screen for Agonists (AID 493127;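 active means calcium activation more than 3 SD above the typical response in the agonist read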;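 further: intracellular calcium rise by fluo-8 fluorescence before TRH EC20 addition; 0% is about no effect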); settings: TRH receptor agonist cell assay; at 2 µM; active compounds read high
Chain of Thyrotropin-releasing hormone receptor (Homo sapiens) (P34981 whole entry, looked up): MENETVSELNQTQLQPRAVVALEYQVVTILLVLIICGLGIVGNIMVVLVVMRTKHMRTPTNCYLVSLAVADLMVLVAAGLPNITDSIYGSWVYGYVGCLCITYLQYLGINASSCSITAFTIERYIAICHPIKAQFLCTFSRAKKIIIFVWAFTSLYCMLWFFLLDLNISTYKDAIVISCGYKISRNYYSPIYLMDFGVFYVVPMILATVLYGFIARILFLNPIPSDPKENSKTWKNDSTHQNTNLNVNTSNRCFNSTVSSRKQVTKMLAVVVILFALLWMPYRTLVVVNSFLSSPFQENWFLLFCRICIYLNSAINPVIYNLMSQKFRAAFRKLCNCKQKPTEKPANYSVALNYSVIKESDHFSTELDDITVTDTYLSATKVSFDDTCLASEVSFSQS
How it was run: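 Gq-coupled calcium mobilization in TRHR cells after compound addition, monitored kinetically with fluo-8 dye on an FDSS reader.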

[17] = target: Galactokinase (Homo sapiens) (UniProt P51570); assay: qHTS Validation Assay for Inhibitors of Human Galactokinase (GALK) (AID 493189); further: 0% is about no effect
How it was run: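 Compounds were pin-transferred into ATP buffer, then GALK-galactose mix was added (final 5 nM enzyme, 100 uM galactose, 35 uM ATP). After 1 h at room temperature, remaining ATP was measured luminescently.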

[18] = target: Voltage-gated inwardly rectifying potassium channel KCNH2 (Homo sapiens) (UniProt Q12809); assay: qHTS Assay for Small Molecule Inhibitors of the Human hERG Channel Activity (AID 588834);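 further: top concentration of the series differs between compounds; on the % scale 0 is the no-effect control and ±100 the full control effect; lower thallium flux fluorescence means stronger hERG block; nearly all actives have a fitted effect of over 50% in size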
Chain of Voltage-gated inwardly rectifying potassium channel KCNH2 (Homo sapiens) (Q12809 whole entry, looked up): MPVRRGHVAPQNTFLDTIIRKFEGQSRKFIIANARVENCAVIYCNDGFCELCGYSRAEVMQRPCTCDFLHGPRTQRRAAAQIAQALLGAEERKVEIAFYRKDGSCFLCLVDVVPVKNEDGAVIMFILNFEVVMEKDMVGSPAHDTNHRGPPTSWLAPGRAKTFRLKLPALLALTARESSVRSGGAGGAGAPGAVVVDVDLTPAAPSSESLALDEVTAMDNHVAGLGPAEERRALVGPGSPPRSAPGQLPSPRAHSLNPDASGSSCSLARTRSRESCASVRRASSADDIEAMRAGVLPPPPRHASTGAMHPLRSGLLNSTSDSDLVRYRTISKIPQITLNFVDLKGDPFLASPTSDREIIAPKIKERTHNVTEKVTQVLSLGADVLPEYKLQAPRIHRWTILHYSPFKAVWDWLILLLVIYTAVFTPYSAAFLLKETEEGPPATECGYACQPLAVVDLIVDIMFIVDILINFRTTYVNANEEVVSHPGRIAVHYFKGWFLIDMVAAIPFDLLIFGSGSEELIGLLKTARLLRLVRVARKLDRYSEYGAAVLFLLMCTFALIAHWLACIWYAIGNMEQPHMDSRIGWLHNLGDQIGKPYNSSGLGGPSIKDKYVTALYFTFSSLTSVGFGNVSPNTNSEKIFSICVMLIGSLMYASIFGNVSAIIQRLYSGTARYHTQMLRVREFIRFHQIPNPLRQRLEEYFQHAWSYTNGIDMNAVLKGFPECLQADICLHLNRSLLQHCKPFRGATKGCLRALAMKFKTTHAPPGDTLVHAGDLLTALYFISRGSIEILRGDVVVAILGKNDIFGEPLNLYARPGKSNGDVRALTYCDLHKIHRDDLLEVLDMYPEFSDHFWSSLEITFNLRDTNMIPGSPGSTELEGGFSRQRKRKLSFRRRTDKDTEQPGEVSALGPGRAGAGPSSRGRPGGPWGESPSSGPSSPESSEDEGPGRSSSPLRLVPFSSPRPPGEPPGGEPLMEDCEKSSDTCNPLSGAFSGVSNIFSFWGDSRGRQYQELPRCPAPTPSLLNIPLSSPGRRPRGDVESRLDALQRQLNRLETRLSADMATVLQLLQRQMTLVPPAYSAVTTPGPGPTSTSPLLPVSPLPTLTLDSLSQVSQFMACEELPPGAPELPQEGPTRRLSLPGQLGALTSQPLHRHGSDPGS
How it was run: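 Measured: FluxOR fluorescence after thallium stimulation in U2OS cells transduced with hERG by baculovirus. Compounds pre-incubated around 10 min; medium Opti-MEM with 2% FCS. AC50 from Hill equation.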

[19] = test system: Zika virus NS2B-NS3 protease; assay: Primary screen GU AMC qHTS for Zika virus inhibitors (AID 1347154);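 further: 0% = no-inhibitor control and -100% = no-enzyme control; nearly all actives have a fitted effect of over 70% in size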
How it was run: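 Fluorogenic AMC-substrate cleavage by noncovalent NS2B-NS3 protease complex (25 nM, pH 8.0 Tris buffer with Tween 20) followed for 15 minutes at room temperature (~20% conversion). Percent inhibition from ex340/em450 signal change, fitted by 4-parameter Hill equation.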

[20] = Primary qHTS for small molecule stabilizers of the endoplasmic reticulum resident proteome: Secreted ER Calcium Modulated Protein (SERCaMP) assay (AID 1508630); further: on the % scale 0 is the no-effect control and ±100 the full control effect
How it was run: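 GLuc-SERCaMP-expressing SH-SY5Y cells, pretreated 16 h with compound, are challenged with thapsigargin to empty ER calcium stores; after 4 h, coelenterazine is added directly to the medium and luminescence is imaged.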

N#CC(C#N)=Cc1ccc([N+](=O)[O-])c(O)c1
inactive: Potency [1] | Potency [2] | Potency [3] | Potency [4] | Potency [5] | outcome [6] | outcome [7] | Potency [8] | Potency [9] | Potency [10] | Potency [11] | Potency [12] | Potency [13] | outcome [14] | outcome [15] | activation [16] -0.188% | outcome [17] | Potency [18] | Potency [19] | Potency [20]
